TIM10 inh: TIM10 yeast growth inhibition. S. cerevisiae TIM10 strain growth, BacTiter-Glo luminescence, 24 h. AID 463195. inhibition, % at 10 µM. 1.4% of 330,000 active;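 active means inhibition of 40% or more at the single tested concentration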;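 further: wild-type TIM10 isogenic control strain grown at permissive 25 °C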
NALP1 inh: blocks the NALP1 inflammasome reconstituted in yeast; 0.61% of 280,000 active; S. cerevisiae NALP1/ASC/caspase-1 growth, X-gal OD620, 72 h; inhibition, % at 10 µM; in the data active means inhibition mostly above about 24%, no sharp cut-off; inactive means mostly below about 32%
NALP3 yeast inh: blocks the NALP3 inflammasome reconstituted in yeast; Yeast reconstituted NLRP3/ASC/caspase-1, beta-gal luminescence, 24 h; inhibition, % at 10 µM; 0.39% of 330,000 active;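 active means inhibition of 50% or more; inactive means inhibition below 50%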;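 further: plate controls were induced DMSO wells for no effect and uninduced yeast grown without galactose for full effect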
tim10-1 inh: growth inhibitors of tim10-1 mutant yeast; S. cerevisiae tim10-1 ts strain growth, BacTiter-Glo, 24 h; inhibition, % at 20 µM; 2.2% of 330,000 active;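 active means inhibition of at least 40%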;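 further: mutant grown at 25 °C; 0% = DMSO wells with yeast and 100% = wells holding no yeast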
PfHsp90 set2: growth inhibition of yeast expressing Plasmodium Hsp90. AID 504621. 0.32% of 310,000 active. S. cerevisiae expressing PfHsp90, BacTiter-Glo ATP, 48 h; yeast lacking PDR1 and PDR3 efflux regulators. inhibition, % at 9.4 µM;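 active means every replicate shows inhibition above about 80%, whatever the replicate mean, limit read from the data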;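 further: 0% = DMSO neutral controls and 100% = 20 µM radicicol positive controls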
tim23-1 inh: inhibits growth of tim23-1 mutant yeast. inhibition, % at 20 µM. 1.3% of 330,000 active. S. cerevisiae tim23-1 growth, BacTiter-Glo luminescence, 24 h;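 active means growth inhibition of the mutant yeast at or above 50%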;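 further: temperature-sensitive mutant grown at 25 °C; plate controls were DMSO-treated mutant yeast for no effect and medium wells lacking yeast for full effect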
tim10-1 confirm: confirmation of tim10-1 mutant yeast growth inhibitors. shares compounds with tim10-1 inh. S. cerevisiae tim10-1 ts strain growth, BacTiter-Glo, 24 h. inhibition, % at 20 µM. 56% of 7,400 active. AID 463213;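 active means inhibition of yeast growth at or above a set limit in either of two repeat tests at 20 µM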;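 further: tim10-1 mutant grown at permissive 25 °C to find synthetic lethal compounds; 0% = DMSO yeast wells and 100% = medium wells without yeast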
Starred values were filed as active, the others as inactive; / = no result given; ! = not confirmed by another sample. The list is not random: actives were taken first. Their share in the collection is about 4.2%.

SMILES	TIM10 inh	NALP1 inh	NALP3 yeast inh	tim10-1 inh	PfHsp90 set2	tim23-1 inh	tim10-1 confirm
CN(C)c1ccc(/C=C2\C(=N)N3C(=NC2=O)Sc2cc(S(C)(=O)=O)ccc23)cc1	-1.5	/	9.3	4.2	/	7.8	/
O=C(NCC1CCCN1S(=O)(=O)c1ccccc1)C(=O)NC1CC1 (centres undefined)	-8.0	/	9.0	-9.4	/	-14.4	/
CCOc1nc(-c2ccccc2O)nc2ccccc12	-24.2	34.7	6.0	-29.6	/	15.6	/
NC(=O)c1ccccc1OCC(=O)N1CCc2ccccc2C1	-6.4	-4.2	11.6	-2.6	0.8	-9.9	/
CC1Cc2c([nH]c3ccccc23)C2c3ccccc3CN12 (centres undefined)	0.2	20.1	-2.7	30.7	-2.5	22.4	/
CC(=O)Nc1ccc(S(=O)(=O)NC(C)C(=O)NCC(c2ccco2)N(C)C)cc1 (centres undefined)	-15.3	/	8.5	-10.5	-5.7	-0.5	/
CCOC(=O)c1ccc(N2C(=O)C3C(C2=O)C(C(=O)c2ccc(Cl)cc2)N2CCCC32)cc1 (centres undefined)	32.0	6.6	18.2	42.0*	-2.9	26.4	29.3*
Cc1[nH]n(-c2ccccc2)c(=O)c1N=Nc1c(O)cc(S(=O)(=O)N(C)C)c2ccccc12	29.7	/	19.8	42.7*	17.5	44.4	21.2
COc1ccc(S(=O)(=O)N2CCN(C(=O)c3ccc([N+](=O)[O-])o3)CC2)cc1	27.6	13.8	27.4	50.5*	-3.1	35.4	45.1*
COc1cccc(-n2cc(-c3ccc(F)cc3)[nH]c2=S)c1	26.4	-15.2	21.6	46.0*	19.0	48.2	14.0
C=CCn1c(C(CC)CC)nc2ccccc21	4.2	13.7	-4.8	11.7	/	11.7	/
C=C(c1ccccc1O)n1ccnc1	0.0	28.1	-9.0	17.8	9.4	11.7	/
CCOc1ccc(N2C(=O)CCC2=O)cc1	0.9	/	-2.8	4.8	/	4.4	/
COc1ccc(S(=O)(=O)n2oc(=O)cc2-c2ccccc2)cc1	14.4	11.6	-36.5	43.3*	-17.5	14.2	19.8
CCC(=O)Nc1ccc(/C=C(\C(C)=O)C(=O)c2ccccc2)cc1	35.0	-3.9	-10.0	38.1	1.4	35.1	/
CC(=O)Nc1ccc(N2C(=O)c3cccc(NC(C)=O)c3C2=O)cc1	-10.9	10.6	-0.6	7.8	-27.1	13.3	/
CN1C/C(=C\c2ccc(N3CCOCC3)cc2)C(=O)/C(=C/c2ccc(N3CCOCC3)cc2)C1	0.2	44.9	8.0	31.0	11.5	16.1	/
Cc1ccc2[nH]c3c(=O)n4c(nc3c2c1)SCC4	25.2	11.4	5.4	45.0*	-10.4	21.6	30.0
Cc1ccccc1NC(=O)CSc1nc(N)c2c3c(sc2n1)CSC(C)(C)C3	9.4	24.2	3.8	43.3*	-6.0	38.8	33.4*
Cc1cc(O)c(C(=O)/C=C/c2ccc(C(C)C)cc2)c(=O)o1	31.1	10.0	20.7	42.7*	-2.1	42.8	32.7*
COc1ccccc1OCC(=O)NCCS(=O)(=O)N1CCN(c2ccc(F)cc2)CC1	0.2	-7.4	-7.2	21.4	17.6	12.8	/
Cc1ccc(-n2c(Cc3cccn3C)nnc2SCC(=O)N2CCc3ccccc32)cc1	32.7	-7.6	11.6	42.6*	-0.4	34.7	22.3
COc1ccc2ccccc2c1C1NC(=O)NC(C)=C1[N+](=O)[O-] (centres undefined)	3.3	2.9	3.0	-11.9	0.4	0.2	/
COc1ccc(OC)c(-c2cc(C(=O)Nc3c(C)nn(Cc4ccc(Cl)cc4)c3C)no2)c1	34.1	10.0	21.6	42.7*	/	34.4	32.4*
Cc1ccc(CNCc2cc(Cl)ccc2O)cc1	-4.3	/	17.6	3.1	13.3	11.7	/
SMILES	TIM10 inh	NALP1 inh	NALP3 yeast inh	tim10-1 inh	PfHsp90 set2	tim23-1 inh	tim10-1 confirm
O=C(COc1cc2oc(=O)cc(-c3ccccc3)c2cc1Cl)NCc1ccccn1	-24.3	17.2	5.5	41.9*	-14.6	-10.0	-57.9
CC12CC(c3ccccc3O1)N(C(=O)c1ccco1)C(=S)N2c1ccccc1 (centres undefined)	37.8	12.0	6.9	42.4*	/	45.6	26.9
O=C(c1ccc2nc(N3CCCCC3)sc2c1)N1CCN(c2ccccn2)CC1	36.7	/	27.2	50.9*	-49.5	49.3	34.7*
NC(=O)CSc1nc2sc3c(c2c2ncnn12)CCCC3	26.5	4.4	11.5	42.3*	-20.7	33.4	34.2*
Cc1ccc2c(N)c(C(=O)N(c3ccccc3)c3ccccc3)sc2n1	26.3	20.4	-2.4	43.6*	9.7	13.3	23.6
CCN(CC)CCOc1ccc(C=NNc2nc3c([nH]2)c(=O)n(C)c(=O)n3C)cc1	/	/	/	/	8.1	/	/
CC(C)CC(=O)NC(=S)Nc1ccccc1C(F)(F)F	25.3	17.6	18.6	41.5*	-10.1	47.0	27.7
CCCCc1ccc(C2C(C#N)=C(N)SC(N)=C2C#N)s1	11.5	15.9	13.7	50.5*	/	32.9	34.4*
CCOC(=O)C1CCN(S(=O)(=O)c2ccc(OC)c(Cl)c2Cl)CC1	23.2	6.5	10.3	40.4*	-19.7	14.3	4.8
CC(NC(=O)Cn1cccc1)c1ccccc1 (centres undefined)	-4.9	3.3	8.3	5.1	-22.0	9.2	/
CN(C1=C(N2CCOCC2)C(=O)c2ccccc2C1=O)c1ccccc1	11.9	27.5	33.6	44.9*	3.5	42.1	20.1
Cc1csc(SCC(=O)NC2CCC(C)CC2)n1 (centres undefined)	-4.0	/	6.9	-1.0	-36.2	-8.8	/
CCn1c2ccccc2c2nc3ccccc3nc21	7.3	6.8	-26.2	43.3*	-44.4	42.8	35.3*
C=CCn1c(Cc2cccs2)nnc1SCC(=O)c1cccc(Br)c1	13.7	-0.2	3.5	41.1*	-6.7	31.2	23.9
COc1ccc(OCC(CO)N2CCN(c3ccccc3)CC2)cc1 (centres undefined)	/	/	/	/	-23.8	/	/
CC1=NN(C(=O)c2ccc(Cn3nc(C)c(Br)c3C)cc2)C(O)(C(F)(F)F)C1 (centres undefined)	26.6	15.4	6.6	41.1*	5.3	33.5	21.9
Cc1cc(C)cc(OCC(=O)N2N=C(C(F)(F)F)CC2(O)C(C)(C)C)c1 (centres undefined)	15.3	5.7	19.8	46.0*	-4.1	46.2	34.1*
CCOC(=O)c1ccc(NC(=O)c2c(NC(=O)CCC(=O)O)sc3c2CCCCC3)cc1	28.0	-19.1	2.6	40.2*	3.3	25.9	31.0*

Source: PubChem BioAssay (several laboratories)
